According to PubChem BioAssay:
Several values for one entry are separate records, joined by “and”; a condition that tells them apart may be missing. Equal entries are not always repeated. Activity calls are given as the source filed them.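 How the source made its calls, unless noted: active means thallium flux through the channel raised or lowered by more than 3 SD from vehicle-only wells, actives on both sides; inactive means the rest.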

Assays:
[1] = Cy5 fluorescence interference with SSB-bound oligo, artefact control for HCV NS3 helicase inhibitor project, biochemical, NIH Clinical Collection, E. coli SSB (AID 743268; call rule not given here)
[2] = test system: Hepatitis C virus NS3 helicase; assay: HCV NS3 helicase inhibitors, primary screen, biochemical, fluorescence polarization, NIH Clinical Collection (AID 743270; call rule not given here); conditions: NS3 helicase binding to Cy5-dT15 DNA, stronger effect = higher value, concentration not given here
[3] = molecular target: Single-stranded DNA-binding protein (Escherichia coli (strain K12)) (UniProt P0AGE0); assay: E. coli SSB displacement from DNA, counter-screen for HCV NS3 helicase inhibitor project, biochemical, fluorescence polarization, NIH Clinical Collection (AID 743271; in the data active means inhibition above about 28%); conditions: stronger effect = higher value, concentration not given here
[4] = fluorescence interference in NS3h assay format, artefact control for HCV NS3 helicase inhibitor project, biochemical, NIH Clinical Collection (AID 743272; call rule not given here;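 further: HCV NS3 helicase with a Cy5 labelled single stranded DNA probe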); conditions: fluorescence interference counterscreen, stronger effect = lower value
F380Y/beta4 = assay: modulators of BK channel variants, profiling panel, selectivity assay, cell-based, U2OS BacMam, thallium flux, beta subunits (AID 1259406); conditions: at 30 µM;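 further: initial slope of Thallos dye fluorescence rise after thallium is added; log ratio against the mean of 0.3% DMSO vehicle wells on the same plate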
[5] = molecular target: Calcium-activated potassium channel subunit alpha-1 (Homo sapiens) + Leucine-rich repeat-containing protein 26 (Homo sapiens) (UniProt Q12791+Q2I0M4); assay: as above; conditions: F380Y/Slo1WT/gamma1, at 30 µM
Sequence of Calcium-activated potassium channel subunit alpha-1 (Homo sapiens) + Leucine-rich repeat-containing protein 26 (Homo sapiens) (Q2I0M4 whole entry, looked up, one chain of several): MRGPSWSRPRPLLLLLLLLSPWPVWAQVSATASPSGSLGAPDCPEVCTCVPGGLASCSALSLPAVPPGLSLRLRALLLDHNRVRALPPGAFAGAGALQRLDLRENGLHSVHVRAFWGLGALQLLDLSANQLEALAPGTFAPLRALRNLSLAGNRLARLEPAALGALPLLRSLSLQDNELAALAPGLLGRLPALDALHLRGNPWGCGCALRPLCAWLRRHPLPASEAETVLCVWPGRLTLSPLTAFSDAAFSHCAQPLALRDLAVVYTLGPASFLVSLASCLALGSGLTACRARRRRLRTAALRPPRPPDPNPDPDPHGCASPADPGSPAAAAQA

R275C = assay: as above; conditions: at 30 µM
R275C/beta1 = assay: as above; conditions: at 30 µM
R275C/beta2Delta = assay: as above; conditions: at 30 µM
R275C/beta4 = assay: as above; conditions: at 30 µM
R275C/Slo1WT/beta2 = assay: as above; conditions: at 30 µM
[6] = polyglutamine-triggered caspase-3 activation inhibitors, cell-based (AID 1583); conditions: polyglutamine-induced caspase-3 activation, cell assay; stronger effect = higher value;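 tested at 10 µM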
[7] = suppressors of polyQ aggregation in yeast, 75Q-TubU reporter (AID 1593); conditions: Yeast 75Q polyglutamine aggregation reporter
[8] = inhibitors of mitochondrial cytochrome c release, biochemical, purified mitochondria (AID 1603); conditions: stronger effect = lower value;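 further: mouse liver mitochondria challenged with calcium chloride; signal normalized to the plate average as 100%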
[9] = inhibitors of polyQ protein aggregation (AID 1604); conditions: polyglutamine-induced protein aggregation inhibition assay; stronger effect = higher value; tested at 2.5 µM
[10] = enhancers of glutamate uptake in motor neurons, MN-1 cell line (AID 1612); conditions: MN-1 motor neuron cells, stronger effect = higher value;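 further: tested at 1 µM final; 0% = mean of DMSO vehicle wells on each plate; positive means more glutamate uptake than control and negative means less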
[11] = viability rescue of complex I mutant cybrids, primary screen, cell-based, galactose medium, ATP luminescence (AID 1645843;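 active means z-score of at least 1.8 in each of two replicates, scored against plate mean and spread of sample wells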;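 further: positive z means more ATP and so rescue of galactose-driven cybrid death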); conditions: complex I mutant cybrid cells, 72 h, stronger effect = higher value
[12] = LFS_MB_P medulloblastoma growth inhibition, cell-based, chromothripsis tumors, cisplatin or BGB combos (AID 1671449; in the data active means inhibition above about 80%;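 further: cells exposed for 96 hours; 0% = vehicle DMSO and 100% = killing by high DMSO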); conditions: LFS_MB_P medulloblastoma cells
[13] = HDN33 neuroblastoma growth inhibition, cell-based, chromothripsis tumors, cisplatin or BGB combos (AID 1671450; in the data active means inhibition above about 80%;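 further: cells exposed to compound for four days; 0% = vehicle DMSO and 100% = cell killing by high DMSO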); conditions: HDN33 neuroblastoma cells, stronger effect = higher value
[14] = HTB85 osteosarcoma cell growth inhibition, synergistic combos for chromothripsis tumors, BGB or cisplatin IC20 combos (AID 1671453; in the data active means inhibition above about 80%;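 further: cells exposed for 96 hours before readout; 0% = vehicle DMSO and 100% = high DMSO killing control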); conditions: HTB85 osteosarcoma cells, drug combinations, stronger effect = higher value

## COc1ccccc1OCCNCC(O)COc1cccc2[nH]c3ccccc3c12 (stereo not drawn)
[1]
  fluorescence ratio: 0.92 (inactive)
[2]
  inhibition: 1.19% (inactive)
[3]
  inhibition: 6.83% (inactive)
[4]
  fluorescence ratio: 0.94 (inactive)
F380Y/beta4
  log fold change Tl+ flux: 0.358 (active)
[5]
  log fold change Tl+ flux: 0.204 (active)
R275C
  log fold change Tl+ flux: -0.174 (active)
R275C/beta1
  log fold change Tl+ flux: 0.386 (active)
R275C/beta2Delta
  log fold change Tl+ flux: 0.0657 (inactive)
R275C/beta4
  log fold change Tl+ flux: 0.216 (active)
R275C/Slo1WT/beta2
  log fold change Tl+ flux: 0.0443 (inactive)

## NS(=O)(=O)c1cc2c(cc1Cl)NCNS2(=O)=O
[6]
  inhibition: -3.39%
[7]
  score: 1.21
[8]
  cytochrome c release ratio: 1.08
[9]
  inhibition of aggregation: 3.17%
[10]
  glutamate uptake change: 8.53%
[1]
  fluorescence ratio: 0.125 (active)
[2]
  inhibition: -5% (inactive)
[3]
  inhibition: -3.53% (inactive)
[4]
  fluorescence ratio: 1 (inactive)
[11]
  z-score: 0.29 (inactive) and 0.995 (inactive)
F380Y/beta4
  log fold change Tl+ flux: -0.0186 (inactive)
[5]
  log fold change Tl+ flux: -0.0022 (inactive)
R275C
  log fold change Tl+ flux: -0.00411 (inactive)
R275C/beta1
  log fold change Tl+ flux: 0.0065 (inactive)
R275C/beta2Delta
  log fold change Tl+ flux: -0.0287 (inactive)
R275C/beta4
  log fold change Tl+ flux: 0.00368 (inactive)
R275C/Slo1WT/beta2
  log fold change Tl+ flux: 0.0144 (inactive)

## O=C(O)CCCc1ccccc1
[1]
  fluorescence ratio: 0.99 (inactive)
[2]
  inhibition: -2.27% (inactive)
[3]
  inhibition: 1.05% (inactive)
[4]
  fluorescence ratio: 0.92 (inactive)
[11]
  z-score: -0.305 (inactive) and -0.05 (inactive) and 0.3 (inactive)
[12]; at 0.5 µM, stronger effect = higher value
  inhibition: -32.4% (inactive)
[12]; measured here: combination with BGB IC20, at 0.005 µM
  inhibition: -18.8%
[12]; measured here: combination with BGB IC40, at 0.005 µM
  inhibition: -12.3%
[12]; measured here: combination with BGB IC40, at 0.05 µM
  inhibition: -22.2%
[12]; measured here: combination with cisplatin, at 0.5 µM, stronger effect = higher value
  inhibition: -35%
[12]; measured here: combination with cisplatin, at 5 µM, stronger effect = higher value
  inhibition: -11.6%
[13]; BGB combo, at 5 µM
  inhibition: -16.9%
[13]; at 0.5 µM
  inhibition: -18.6% (inactive)
[13]; cisplatin combo, at 5 µM
  inhibition: 0.505%
[13]; measured here: with BGB IC20 combination, at 0.5 µM
  inhibition: -6.08%
[13]; measured here: with cisplatin IC20 combination, at 0.5 µM
  inhibition: -19.1%
[13]; single agent, at 5 µM
  inhibition: -3.58%
[14]; at 0.5 µM
  inhibition: -13.7% (inactive)
[14]; measured here: with BGB IC20, at 0.5 µM
  inhibition: -24.4%
[14]; measured here: with BGB IC20, at 5 µM
  inhibition: -45.4%
[14]; measured here: with cisplatin IC20, at 0.5 µM
  inhibition: -14.6%
[14]; measured here: with cisplatin IC20, at 5 µM
  inhibition: -12.8%
[14]; single agent, at 5 µM
  inhibition: -16.3%
F380Y/beta4
  log fold change Tl+ flux: 0.0283 (inactive)
[5]
  log fold change Tl+ flux: 0.00509 (inactive)
R275C
  log fold change Tl+ flux: -0.048 (inactive)
R275C/beta1
  log fold change Tl+ flux: 0.0568 (inactive)
R275C/beta2Delta
  log fold change Tl+ flux: -0.0698 (inactive)
R275C/beta4
  log fold change Tl+ flux: 0.032 (inactive)
R275C/Slo1WT/beta2
  log fold change Tl+ flux: 0.0104 (inactive)

## O=c1[nH]cnc2[nH]ncc12
[6]
  inhibition: 14.4%
[7]
  score: 1.09
[8]
  cytochrome c release ratio: 0.77
[9]
  inhibition of aggregation: 60.9%
[10]
  glutamate uptake change: -7.44%
[1]
  fluorescence ratio: 1.02 (inactive)
[2]
  inhibition: -5% (inactive)
[3]
  inhibition: -3.53% (inactive)
[4]
  fluorescence ratio: 0.99 (inactive)
[11]
  z-score: 0.315 (inactive) and -0.255 (inactive)
F380Y/beta4
  log fold change Tl+ flux: 0.00785 (inactive)
[5]
  log fold change Tl+ flux: 0.0214 (inactive)
R275C
  log fold change Tl+ flux: 0.00104 (inactive)
R275C/beta1
  log fold change Tl+ flux: 0.0222 (inactive)
R275C/beta2Delta
  log fold change Tl+ flux: 0.0262 (inactive)
R275C/beta4
  log fold change Tl+ flux: 0.0379 (inactive)
R275C/Slo1WT/beta2
  log fold change Tl+ flux: 0.0394 (inactive)

## COc1ccc(OC)c(C(O)CNC(=O)CN)c1 (stereo not drawn)
[6]
  inhibition: -17.3%
[7]
  score: 1.3
[8]
  cytochrome c release ratio: 1.63
[9]
  inhibition of aggregation: 41.7%
[10]
  glutamate uptake change: -11.6%
[1]
  fluorescence ratio: 1 (inactive)
[2]
  inhibition: -2.27% (inactive)
[3]
  inhibition: -2.76% (inactive)
[4]
  fluorescence ratio: 1.02 (inactive)
[11]
  z-score: 0.54 (inactive)
F380Y/beta4
  log fold change Tl+ flux: 0.0115 (inactive)
[5]
  log fold change Tl+ flux: 0.0303 (inactive)
R275C
  log fold change Tl+ flux: -0.0312 (inactive)
R275C/beta1
  log fold change Tl+ flux: -0.0304 (inactive)
R275C/beta2Delta
  log fold change Tl+ flux: -0.0183 (inactive)
R275C/beta4
  log fold change Tl+ flux: 0.00841 (inactive)
R275C/Slo1WT/beta2
  log fold change Tl+ flux: 0.0391 (inactive)

## COC1=CC(=O)C[C@@H](C)[C@]12Oc1c(Cl)c(OC)cc(OC)c1C2=O
[6]
  inhibition: 4.47%
[7]
  score: 1
[8]
  cytochrome c release ratio: 1.14
[9]
  inhibition of aggregation: 56.8%
[10]
  glutamate uptake change: -9%
[1]
  fluorescence ratio: 1 (inactive)
[2]
  inhibition: -4.09% (inactive)
[3]
  inhibition: -3.53% (inactive)
[4]
  fluorescence ratio: 1 (inactive)
[11]
  z-score: 1.05 (inactive)
F380Y/beta4
  log fold change Tl+ flux: -0.0398 (inactive)
[5]
  log fold change Tl+ flux: -0.0624 (inactive)
R275C
  log fold change Tl+ flux: -0.0442 (inactive)
R275C/beta1
  log fold change Tl+ flux: 0.0145 (inactive)
R275C/beta2Delta
  log fold change Tl+ flux: -0.00445 (inactive)
R275C/beta4
  log fold change Tl+ flux: -0.0288 (inactive)
R275C/Slo1WT/beta2
  log fold change Tl+ flux: 0.00636 (inactive)

## Nc1ncn([C@@H]2O[C@H](CO)[C@@H](O)[C@H]2O)c(=O)n1
[6]
  inhibition: -3.83%
[7]
  score: 1.31
[8]
  cytochrome c release ratio: 1.03
[9]
  inhibition of aggregation: 38.1%
[10]
  glutamate uptake change: 3.18%
[1]
  fluorescence ratio: 1.02 (inactive)
[2]
  inhibition: 1.36% (inactive)
[3]
  inhibition: 4.86% (inactive)
[4]
  fluorescence ratio: 1.04 (inactive)
[11]
  z-score: -1.16 (inactive) and -0.05 (inactive)
F380Y/beta4
  log fold change Tl+ flux: -0.0152 (inactive)
[5]
  log fold change Tl+ flux: 0.00381 (inactive)
R275C
  log fold change Tl+ flux: 0.0227 (inactive)
R275C/beta1
  log fold change Tl+ flux: 0.00104 (inactive)
R275C/beta2Delta
  log fold change Tl+ flux: 0.0218 (inactive)
R275C/beta4
  log fold change Tl+ flux: 0.000291 (inactive)
R275C/Slo1WT/beta2
  log fold change Tl+ flux: -0.00199 (inactive)

## CN(CCOc1ccc(CC2SC(=O)NC2=O)cc1)c1ccccn1 (stereo not drawn)
[1]
  fluorescence ratio: 1.05 (inactive) and 0.99 (inactive)
[2]
  inhibition: -1.19% (inactive)
[3]
  inhibition: 4.52% (inactive) and -0.87% (inactive)
[4]
  fluorescence ratio: 1.01 (inactive) and 0.96 (inactive)
[11]
  z-score: 0.19 (inactive) and 0.27 (inactive)
F380Y/beta4
  log fold change Tl+ flux: -0.0318 (inactive) and 0.0667 (inactive)
[5]
  log fold change Tl+ flux: -0.00356 (inactive) and 0.0332 (inactive)
R275C
  log fold change Tl+ flux: 0.0457 (inactive) and 0.0237 (inactive)
R275C/beta1
  log fold change Tl+ flux: 0.113 (active) and 0.178 (active)
R275C/beta2Delta
  log fold change Tl+ flux: 0.0398 (inactive) and 0.0538 (inactive)
R275C/beta4
  log fold change Tl+ flux: 0.0706 (inactive) and 0.0705 (inactive)
R275C/Slo1WT/beta2
  log fold change Tl+ flux: -0.0105 (inactive) and 0.0261 (inactive)
